Among the data in PubChem BioAssay (NCATS) are Potency and activity change, negative = inhibition values, retold here.

Inconclusive results are not listed. Entries that show only a call come without a potency. Values without a mark were called inactive. Activity calls are given as the source filed them. Calls come from the whole dose curve; as a rule, active = well fitted inhibition curve with a large enough effect; inconclusive = small, poorly fitted or top-dose-only effect; inactive = no such curve, though single readings can be large or run the other way.

The test system of experiment [1] is Zika virus NS2B-NS3 protease (unlinked complex). The experiment in a line: Primary screen GU Rhodamine qHTS for Zika virus inhibitors: Unlinked NS2B-NS3 protease assay (AID 1347159). Note: nearly all actives have a fitted effect of over 60% in size. Note: potency is the fitted concentration of half-maximal effect. The method in brief: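 Buffer 10 mM Tris-HCl pH 8.0, 0.01% Tween 20. Unlinked protease 25 nM; compound preincubation 15 min, RT, protected from light. Substrate Rhod110, 1.5 microM; ~15% conversion in 15 min.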
On the technique in general: qHTS replaces the single test concentration by a dilution series.

Experiment [2] has as its system Zika virus NS2B-NS3 protease (linked construct). As to the kind of experiment: Primary screen NINDS Rhodamine qHTS for Zika virus inhibitors (AID 1347160). Note: nearly all actives have a fitted effect of over 55% in size. The method in brief: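 Aprotinin served as in-plate control. Conditions: 25 nM linked NS2B-NS3, pH 8.0 Tris buffer, titrated compounds, 15 min preincubation and 15 min reaction with 1.5 microM Rhod110 substrate at room temperature.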

On to `CC1=C2C3OC(=O)C(C)C3(O)CCC2(C)CCC1` (centres undefined), for which, in experiment [1], the Potency entry is “inactive”.
With `C=C(C)[C@@H]1CC[C@]2(C(=O)O)CC[C@]3(C)[C@H](CCC4[C@@]5(C)CCC(=O)C(C)(C)C5C(O)C[C@]43C)C12` (some centres undefined), the Potency result in experiment [1] and in experiment [2] was “inactive” throughout.
With `COc1cc(O)cc(C)c1C(=O)O[C@H]1[C@@H](O)[C@@H](n2ccc(=O)[nH]c2=O)O[C@@H]1CO`, the Potency result in experiment [1] was “inactive”.
Consider `CCOC(=O)C(CCc1ccccc1)NC1CCCN2CCCC(C(=O)O)N2C1=O` (centres undefined), for which the Potency entry in experiment [1] and in experiment [2] was “inactive” throughout.
With `COc1cc(C2OCC3(O)C(c4ccc(O[C@@H]5O[C@H](CO)[C@@H](O)[C@H](O)[C@H]5O)c(OC)c4)OCC23O)ccc1O` (some centres undefined), the Potency result in experiment [1] was “inactive”.
Turning to `OCC(O)C(c1c[nH]c2ccccc12)c1c[nH]c2ccccc12` (centres undefined), in experiment [1], the Potency is 50.1 µM (active).
Turning to `O=C(c1ccc(Cl)c([N+](=O)[O-])c1)N1CCN(c2ccccc2F)CC1`, the Potency entry in experiment [1] and in experiment [2] was “inactive” throughout.
`COC(=O)/C=C/c1ccc(O[C@@H]2O[C@H](CO)[C@@H](O)[C@H](O)[C@H]2O)cc1`: the Potency result in experiment [1] and in experiment [2] was “inactive” throughout.
With `OC[C@@]1(O)CO[C@@H](OC[C@H]2O[C@@H](OCc3ccccc3)[C@H](O)[C@@H](O)[C@@H]2O)[C@@H]1O`, the Potency result in experiment [1] and in experiment [2] was “inactive” throughout.
For `CC(C)=CC1C[C@](C)(O)[C@@H]2[C@H]3CCC4[C@@]5(C)CC[C@H](O[C@@H]6OC[C@H](O)[C@H](O[C@@H]7O[C@H](CO[C@@H]8O[C@H](CO)[C@@H](O)[C@H](O)[C@H]8O)[C@@H](O)[C@H](O)[C@H]7O)[C@H]6O[C@@H]6O[C@@H](C)[C@H](O)[C@@H](O)[C@H]6O)C(C)(C)[C@@H]5CC[C@@]4(C)[C@@]34CO[C@@]2(C4)O1` (some centres undefined), in experiment [1], the Potency result was “inactive”.
Regarding `COC(=O)C1C(c2ccc(O)cc2)C(C(=O)O)C1c1ccc(O)cc1` (centres undefined), the Potency entry in experiment [1] and in experiment [2] was “inactive” throughout.
As for `COc1ccc2c(c1)C=C1Cn3c-2c(C2CCCCC2)c2ccc(cc23)C(=O)NS(=O)(=O)N(C)CCOCCN(C)C1=O`, the Potency in experiment [1] was 2.51 µM (active).
`Cc1[nH]c2ccccc2c1CC(=O)N[C@@H](Cc1ccccc1)C(=O)N(C)c1ccccc1`: the Potency result in experiment [1] and in experiment [2] was “inactive” in each case.
Regarding `CC(C)=CCc1c(O)cc2oc3cc(C)cc(O)c3c2c1C`, the Potency in experiment [1] is 20 µM (active). In experiment [2], the Potency entry was “inactive”.
On to `CC(=O)O[C@@H]1C(=O)C(C)=C(CCC(C)CC(=O)O)[C@@]2(C)CCCC(C)(C)C12` (some centres undefined), for which the Potency entry in experiment [1] and in experiment [2] was “inactive” in each case.
As to `COc1cc(/C=C/CO[C@@H]2O[C@H](CO)[C@@H](O)[C@H](O)[C@H]2O)cc(OC)c1O[C@@H]1O[C@H](CO)[C@@H](O)[C@H](O)[C@H]1O`, in experiment [1], the Potency result is “inactive”.
The same measure, in the same setting: then `CC1=CCC[C@@H]2[C@](CCc3ccoc3)(C(=O)O)[C@H](C)CC[C@@]12C`, with 8.91 µM (active).
As to `CC1(C)C[C@@H]2[C@H](C1)[C@@]1(C)C[C@]13C(O)OC[C@]3(O)[C@H]2O` (some centres undefined), the Potency result in experiment [1] and in experiment [2] was “inactive” each time.
For `COc1cc(Nc2nc3c(s2)CCCC3c2ccccc2)ccc1-n1cnc(C)c1` (centres undefined), the activity change, negative = inhibition in experiment [1] is -0.986% [at 19.1 µM]. Besides, the Potency result in experiment [2] was “inactive”.
In the case of `CC(C)C1(O)NC(=O)C(CC2(O)c3ccccc3N3C(=O)C(C)(C)NC32)n2c1nc1ccccc1c2=O` (centres undefined), the Potency entry in experiment [1] and in experiment [2] was “inactive” throughout.
`Cc1cc(CO)c(O)c(C(=O)CC2CC(=O)NC(=O)C2)c1`: the Potency result in experiment [1] and in experiment [2] was “inactive” throughout.
